High-throughput results deposited in PubChem BioAssay by National Center for Advancing Translational Sciences (NCATS).
Pf growth 96h = Primary qHTS for delayed death inhibitors of the malarial parasite plastid, 96 hour incubation; P. falciparum luciferase reporter growth, 96 h; Potency, µM (doses to about 28.7 µM), inactives show at the highest dose activity change, negative = inhibition, usual class: inhibitors; 320,000 compounds, 6.9% hits; active means well fitted inhibition curve with a large enough effect; inconclusive means small, poorly fitted or top-dose-only effect, or another doubt; inactive means no such curve, though single readings can be large or run the other way; further: potency means the concentration at half of the fitted maximal effect; on the % scale 0 is the no-effect control and ±100 the full control effect
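Erythrocytes infected with luciferase-expressing P. falciparum were dispensed at 2% hematocrit and 0.05% parasitemia (final), then incubated with compounds 96 hours at 37 C in 5% CO2. Luminescence after detection reagent addition reported growth.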
NS1 inh = qHTS Assay for Inhibitors of Influenza NS1 Protein Function. Potency, µM (titrated, usually from 46.1 µM), for the others: at the highest dose activity, positive = more growth. 270,000 compounds, 0.4% hits; further: potency means the concentration at half of the fitted maximal effect; actives are rising curves; nearly all actives have a fitted effect of over 50% in size
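Growth recovery, yeast-based: influenza A NS1 expressed in S. cerevisiae causes slow growth, and suppressors are detected by OD600. The parent strain without NS1 is used as positive control.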
SARS PLP yeast = qHTS of Yeast-based Assay for SARS-CoV PLP; S. cerevisiae expressing SARS-CoV PLpro, growth rescue; Potency, µM (highest dose often 32.9 µM), inactives show top-dose activity, positive = growth rescue, actives largely listed as activators; 330,000 compounds, 0.19% hits; AID 485353, 2010; further: potency means the concentration at half of the fitted maximal effect; 0% is about no effect; nearly all actives have a fitted effect of over 55% in size
Pf growth 48h = Primary qHTS for delayed death inhibitors of the malarial parasite plastid, 48 hour incubation; P. falciparum luciferase growth in erythrocytes, 48 h; Potency, µM (titrated, usually from 28.7 µM), without a hit: at the highest dose activity change, negative = inhibition, hits mostly inhibitors; 310,000 compounds, 5.9% hits; active means well fitted inhibition curve with a large enough effect; inconclusive means small, poorly fitted or top-dose-only effect, or another doubt; inactive means no such curve, though single readings can be large or run the other way; further: potency means the concentration at half of the fitted maximal effect; on the % scale 0 is the no-effect control and ±100 the full control effect
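Read-out is firefly luciferase luminescence from an integrated reporter in P. falciparum, so falling signal marks reduced parasite growth. Infected erythrocytes were at 2% hematocrit and 0.1% parasitemia (final) in Albumax-supplemented RPMI 1640.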
Shiga toxin inh = A qHTS for Small Molecule Inhibitors of Shiga Toxin; 290,000 compounds, 9.2% hits; AID 2315, 2010; Vero cells, Shiga toxin protein synthesis inhibition reporter; inhibition, % at 38.7 µM; in the data active means inhibition mostly above about 28%, no sharp cut-off; inactive means mostly below about 43%; further: 0% is about no effect
CHX counter = Cycloheximide Counterscreen for Small Molecule Inhibitors of Shiga Toxin | cell reporter, cycloheximide protein synthesis inhibition counterscreen | max response, % | 300,000 compounds, 12% hits | AID 2314, 2010; in the data active means max response mostly above about 13%, no sharp cut-off; inactive means mostly below about 14%; further: read at 38.3 µM for the half of the compounds with a filed dose; 0% is about no effect
Active calls of the source: *; i = inactive; ? = inconclusive; . = not tested or not shown. This is a sample that favours compounds with a hit; in the whole collection about 21% have one here. Unless noted, the call rests on the fitted dose curve.

SMILES	Pf growth 96h	NS1 inh	SARS PLP yeast	Pf growth 48h	Shiga toxin inh	CHX counter
OC[C@H]1NC[C@@H](O)[C@@H](O)[C@@H]1O	.	.	.	.	7	-6
O=[N+]([O-])c1ccc(Nc2nc(N/N=C/c3cccc(F)c3)nc(N3CCCC3)n2)cc1	?	23%	-16%	2.9µM*	15	2
COc1ccc(C2NC(=O)CS2)cc1 (stereo not drawn)	-12%	13%	4%	-12%	14	-1
Cc1ccc(NCc2ccccc2O)cc1	.	3%	-5%	3%	72*	30*
Cc1ccc2nc(-c3ccc(NC(=O)CN(c4ccccc4C)S(C)(=O)=O)cc3)sc2c1	-69%	-3%	-3%	-73%	95*	61*
COc1ccc(NC(=O)C2CCCN2S(=O)(=O)c2cccs2)c([N+](=O)[O-])c1 (stereo not drawn)	-1%	.	-5%	?	.	.
O=C(Nc1cccc(F)c1)C1CCN(C(=O)N2CCOc3ccccc32)CC1	9%	-3%	-1%	-13%	-8	-3
Cc1cccc(NC(=O)c2ccccc2O)c1C	?	-73%	-37%	?	49*	34*
CCn1cc(C(=O)Nc2ccccc2)c(=O)c2ccc(C)nc21	-6%	-3%	0%	-8%	27	1
CCSC1=C(C#N)C(c2cccc(Br)c2)CC(=O)N1 (stereo not drawn)	13%	-4%	5%	6.6µM*	4	6
CC1CC(C)CN(C(=O)CSCC(=O)Nc2nc(-c3cccs3)cs2)C1 (stereo not drawn)	29%	-47%	2%	10%	41	2
Cc1onc(-c2ccccc2)c1C(=O)NCCN1CCOCC1	208%	9%	.	4%	-6	1
CCc1c2c(nc3ccc(OC(=O)N4CCC(N5CCCCC5)CC4)cc13)-c1cc3c(c(=O)n1C2)COC(=O)C3(O)CC (stereo not drawn)	.	.	.	.	-10	-5
Cc1cccc(/C=C(\c2nc3ccccc3[nH]2)S(=O)(=O)c2ccccc2)c1	?	10%	-6%	3.7µM*	-6	-4
CC1(C(=O)NCCCNc2ncc(C(F)(F)F)cc2Cl)C=CCN1C(=O)c1ccccc1 (stereo not drawn)	-22%	2%	0%	0%	15	16
O=C(CNC(=S)N(CCCN1CCOCC1)Cc1cccs1)NCc1ccccc1Cl	41%	-9%	0%	?	-7	15
Cc1cc(O)ccc1Nc1nc(-c2cccs2)cs1	4%	.	-2%	399%	69*	36*
O=c1cc(Cl)c(-c2ccccc2)nn1Cc1ccc(Cl)cc1	0%	-14%	-4%	?	-7	-7
COC(=O)C1=C(C)N(Cc2ccccc2)C(=NCCc2cccnc2)N[C@H]1c1ccccc1	15µM*	-26%	-6%	?	1	-3
S=C(NCCc1cccc(Cl)c1)NCc1ccccc1	?	-70%	-3%	4%	33	25*
COc1cc2cc(CN(Cc3cccnc3)C(=O)Nc3ccccc3F)c(=O)[nH]c2cc1OC	22%	2%	1%	7.4µM*	13	-1
Cc1ccccc1Oc1ccc(NC(=O)C2CC=CCC2C(=O)O)cc1 (stereo not drawn)	?	1%	0%	-5%	1	-2
CC(C(=O)Nc1ccc2c(c1)OCCO2)N1Cc2ccccc2C1=O (stereo not drawn)	3%	-2%	14%	45%	31	21*
O=C(CCN1CCOCC1)Nc1ccc2c(c1)CCC2	3.7µM*	-12%	-3%	20%	17	12
N#CCCN1CCN(C2=NC(=O)C(=C3CCCCC3)S2)CC1	2.6µM*	-1%	13%	0%	61	35*
SMILES	Pf growth 96h	NS1 inh	SARS PLP yeast	Pf growth 48h	Shiga toxin inh	CHX counter
Cc1cc(C)c(N(CC(=O)NCc2ccccc2)C(=O)c2csnn2)c(C)c1	12%	-2%	6%	2%	-2	-6
Cc1ccc(C(=O)Nc2ccc3ncccc3c2)cc1	10%	-6%	0%	18%	19	14*
COc1cccc(C(=O)Oc2ccccc2/C=C\C(=O)c2cc3ccccc3o2)c1	?	?	5%	?	63*	86*
O=C(c1ccc(N2CCCCC2)c([N+](=O)[O-])c1)N1CCN(c2ccccn2)CC1	?	.	3%	-10%	18	5
COc1ccc(C2C(C#N)=C(N)Nc3nc4ccccc4n32)cc1 (stereo not drawn)	33%	3%	-3%	10%	26*	27*
COc1ccc(-c2cc(CNS(=O)(=O)c3ccc(F)cc3)on2)cc1	-1%	.	-10%	?	16	-2
CCOc1cc(C2NN=C(c3ccc(C)cc3)S2)ccc1O (stereo not drawn)	56%	-1%	-10%	109%	94*	30*
CCCN1CCN(C(=O)C2CCCN(c3ncnc4c3nc3n4CCCCC3)C2)CC1 (stereo not drawn)	-5%	4%	3%	?	-8	-3
Cc1ccc(-n2c(-c3ccccc3)n[nH]c2=S)c(C)c1	13µM*	24%	5%	-13%	-2	-2
CCOC(=O)N1CCC(N(CCN(C)C)C(=S)Nc2cccc(Cl)c2)CC1	-18%	.	1%	-12%	-15	-2
CCC(=O)Nc1ccccc1C(=O)C(=O)Nc1ccccc1	?	-2%	23%	127%	38*	35*
COc1ccc(OC)c(S(=O)(=O)N2CCC(c3nc4ccccc4[nH]3)CC2)c1	10µM*	.	-7%	?	.	.
COc1cc(SC)ccc1C(=O)Nc1ccccc1C#N	100%	-7%	-2%	222%	91*	37*
CCn1c(O)c(/C=C2\C=Nc3ccccc32)sc1=Nc1ccccc1	2%	-2%	6%	?	98*	27*
Nc1ccc2nc(COc3ccccc3)[nH]c2c1	7.4µM*	-6%	-6%	49%	4	9.9*
C=CCN(C(=O)c1csnn1)C(C(=O)NC1CCCC1)c1cccs1 (stereo not drawn)	-16%	3%	-1%	17%	-7	-4
COC(=O)c1ccc(OS(=O)(=O)c2ccc(NC(C)=O)cc2)cc1	-30%	-19%	2%	2%	11	9
